miR-122 inh – raises miR-122 sensor activity in Huh7 cells. activation, % at 12.5 µM. Huh7 psiCHECK-miR122 Renilla luciferase sensor, 48 h. hit rate 0.14% among 340,000;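 active means mean activation of 30% or more, with every replicate also reaching 30%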;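 further: 0% = median of neutral control wells and 100% = median of positive control wells; higher luciferase signal means stronger suppression of miR-122 activity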
* hit, by the source's call. Shown is part of a subset that was picked to be rich in hits.

SMILES	miR-122 inh
C[C@H](O)C#Cc1cnc2c(c1)C(=O)N([C@@H](C)CO)C[C@H](C)[C@H](CN(C)C(=O)CN(C)C)O2	-4
COc1cccc(-c2cnc3c(c2)C(=O)N([C@H](C)CO)C[C@H](C)[C@@H](CN(C)C(=O)Nc2ccccc2F)O3)c1	7
CC(=O)N(C)C[C@H]1[C@H](c2ccc(-c3cccnc3)cc2)[C@@H](CO)N1C(=O)C1CC1	-125
C[C@H](O)C#Cc1ccc2c(c1)O[C@@H](CN(C)Cc1ccc(-c3ccccc3)cc1)[C@@H](C)CN([C@@H](C)CO)S2(=O)=O	38*
CCCNC(=O)C[C@@H]1CC[C@H]2[C@H](COc3ccc(NC(=O)Cc4cccs4)cc3C(=O)N2C)O1	-207
CO[C@@H]1CN(C)C(=O)c2ccc(NC(=O)C3CCC3)cc2OC[C@@H](C)NC[C@H]1C	0
CCC(=O)N(C)C[C@H]1Oc2cc(C#C[C@H](C)O)ccc2S(=O)(=O)N([C@H](C)CO)C[C@@H]1C	1
C[C@H](CO)N1C[C@H](C)[C@H](CN(C)C(=O)Cc2cccnc2)Oc2cc(-c3cncnc3)ccc2S1(=O)=O	-3
CO[C@@H]1CN(C)C(=O)c2cc(NC(=O)Nc3ccccc3)ccc2OC[C@H](C)NC[C@H]1C	-2
COc1ccc(NS(=O)(=O)c2ccc(N3CCOCC3)c(NC(=O)c3cccc(F)c3)c2)cc1	-190
Cc1ccc(C)c(CSc2nnc(-c3cccnc3)o2)c1	-356
COc1ccc(S(=O)(=O)N(C)C[C@@H]2Oc3ncc(/C=C/c4ccccc4)cc3C(=O)N([C@@H](C)CO)C[C@@H]2C)cc1	42*
C[C@H]1CN([C@@H](C)CO)C(=O)c2cc(-c3cncnc3)cnc2O[C@H]1CN(C)Cc1ccccc1	-3
CSc1cccc(NS(=O)(=O)c2ccccc2)c1	35*
C[C@H](CO)N1C[C@H](C)[C@@H](CN(C)C(=O)Nc2ccc3c(c2)OCO3)Oc2cc(C#Cc3ccccc3)ccc2S1(=O)=O	-17
CO[C@H]1CN(C)C(=O)c2cc(NC(C)=O)ccc2OC[C@@H](C)N(C(=O)c2ccccc2)C[C@H]1C	-2
COc1ccc(-c2cnc3c(c2)C(=O)N([C@@H](C)CO)C[C@H](C)[C@@H](CN(C)C(=O)Cc2ccccc2)O3)cc1	-5
COc1cccc(NC(=O)N(C)C[C@H]2Oc3cc(-c4cccc(C(=O)N(C)C)c4)ccc3S(=O)(=O)N([C@@H](C)CO)C[C@H]2C)c1	-12
C[C@H](CO)N1C[C@H](C)[C@H](CN(C)Cc2ccc(C(=O)Nc3ccccc3N)cc2)Oc2ccc(NS(=O)(=O)c3cccs3)cc2CC1=O	-104
C/C=C/c1cnc2c(c1)C(=O)N([C@@H](C)CO)C[C@H](C)[C@H](CN(C)C(=O)Cc1cccnc1)O2	-1
CCC(=O)Nc1ccc2c(c1)OC[C@@H](C)N(C(=O)CN1CCOCC1)C[C@@H](C)[C@H](OC)CN(C)C2=O	-8
C[C@H]1CN([C@@H](C)CO)C(=O)c2cc(C#Cc3ccccn3)cnc2O[C@H]1CN(C)Cc1cccnc1	-1
C[C@@H]1CN([C@H](C)CO)S(=O)(=O)c2ccc(-c3ccc(C(=O)N(C)C)cc3)cc2O[C@@H]1CN(C)C(=O)C1CCOCC1	20
CO[C@@H]1CN(C)C(=O)c2ccc(NC(=O)Nc3ccc(Cl)cc3)cc2OC[C@@H](C)N(C)C[C@@H]1C	-6
NC(Cc1ccc(C(F)(F)F)cc1)c1csc(Nc2nncc3ccccc23)n1 (stereo not given)	34*
SMILES	miR-122 inh
CO[C@@H]1CN(C)C(=O)c2cc(NC(=O)C3CCOCC3)ccc2OC[C@@H](C)N(C)C[C@H]1C	-1
COc1ccc(C#Cc2ccc3c(c2)O[C@H](CN(C)C(=O)CN2CCOCC2)[C@@H](C)CN([C@@H](C)CO)S3(=O)=O)cc1	43*
COCC#Cc1cnc2c(c1)C(=O)N([C@H](C)CO)C[C@H](C)[C@@H](CN(C)C(=O)Nc1ccc(OC)cc1)O2	2
C[C@H](CO)N1C[C@H](C)[C@H](CN(C)Cc2ccc(F)cc2)Oc2cc(C#Cc3ccccn3)ccc2S1(=O)=O	13
C[C@@H]1CN([C@@H](C)CO)S(=O)(=O)c2ccc(C#C[C@@H](C)O)cc2O[C@@H]1CN(C)C(=O)c1ccncc1	13
C[C@@H]1CN([C@H](C)CO)C(=O)c2cc(C#Cc3ccc(F)cc3)cnc2O[C@H]1CN(C)Cc1ccccn1	-2
COc1ccc(NC(=O)N2CCCCN3[C@@H](CO)[C@H](c4ccc(C#CCC(C)C)cc4)[C@@H]3C2)cc1	33*
C[C@@H]1CN([C@H](C)CO)C(=O)c2cc(C#CCc3ccccc3)cnc2O[C@@H]1CN(C)Cc1ccccn1	7
CCC(=O)Nc1ccc2c(c1)OC[C@@H](C)N(C(=O)c1ccncc1)C[C@H](C)[C@H](OC)CN(C)C2=O	2
COc1cccc(-c2cnc3c(c2)C(=O)N([C@H](C)CO)C[C@H](C)[C@H](CN(C)C(=O)Nc2ccccc2F)O3)c1	2
C[C@H](CO)N1C[C@H](C)[C@@H](CN(C)Cc2ccc(C(F)(F)F)cc2)Oc2ccc(N(C)C)cc2C1=O	-98
C[C@H]1CN([C@@H](C)CO)C(=O)c2cc(/C=C/c3ccccc3)cnc2O[C@@H]1CN(C)C(=O)C1CCC1	5
COc1ccc(C#Cc2cnc3c(c2)C(=O)N([C@H](C)CO)C[C@H](C)[C@H](CN(C)CC2CCCC2)O3)cc1	12
O=C(Nc1ccc(F)cc1)N1CCCCN2[C@H](CO)[C@@H](c3ccc(C#Cc4ccccc4)cc3)[C@H]2C1	34*
CCCNC(=O)N(C)C[C@@H]1Oc2ncc(C#CCC3CCCC3)cc2C(=O)N([C@@H](C)CO)C[C@H]1C	-3
C[C@@H]1CN([C@@H](C)CO)S(=O)(=O)c2ccc(C#Cc3cccnc3)cc2O[C@@H]1CN(C)CC1CCOCC1	-24
Cc1ccccc1-c1ccc2c(c1)O[C@@H](CN(C)C(=O)Nc1ccc(F)cc1)[C@@H](C)CN([C@@H](C)CO)S2(=O)=O	38*
COc1cccc(-c2ccc3c(c2)O[C@H](CN(C)Cc2cccnc2)[C@H](C)CN([C@H](C)CO)S3(=O)=O)c1	1
COc1cccc2c1C(=O)c1c(O)c3c(c(O)c1C2=O)C[C@@](O)(C(=O)CO)C[C@@H]3O[C@H]1C[C@H](N)[C@H](O)[C@H](C)O1	69*
C[n+]1c2cc(N)ccc2cc2ccc(N)cc21	76*
COc1cccc(-c2nn(-c3ccccc3)cc2CO)c1	34*
C[C@@H]1CN([C@H](C)CO)C(=O)c2cc(/C=C/c3ccccc3)cnc2O[C@@H]1CN(C)S(=O)(=O)c1ccc(F)cc1	8
CCCNC(=O)N(C)C[C@@H]1Oc2cc(C#Cc3cccc(F)c3)ccc2S(=O)(=O)N([C@H](C)CO)C[C@@H]1C	-5
C[C@@H]1CN([C@H](C)CO)S(=O)(=O)c2ccc(-c3cncnc3)cc2O[C@@H]1CN(C)Cc1ccccc1	-3
CCC(=O)N(C)C[C@@H]1Oc2cc(C#Cc3cccnc3)ccc2S(=O)(=O)N([C@@H](C)CO)C[C@H]1C	-8
CCC(=O)Nc1ccc2c(c1)C(=O)N(C)C[C@H](OC)[C@H](C)CN(C(C)=O)[C@H](C)CO2	2
O=C(OCn1ncc(Cl)c(Cl)c1=O)c1ccccc1Cl	61*
